VDR inh – blocks the human vitamin D receptor. P11473. VDR-SRC2-3 peptide fluorescence polarization, 2 h. Potency, µM, for the others: max response, negative = inhibition, hits mostly inhibitors. actives 0.93% (n = 400,000). AID 504847
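VDR–SRC2-3 interaction, FP format. Cmpds 23 nl via pintool, brief spin, 2 h ambient incubation.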
TDP1 cell CPT – DT40-hTDP1 cell growth loss with CPT | Potency, µM (titrated, usually from 46.2 µM), for the others: at the highest dose activity change, negative = growth inhibition, hits mostly inhibitors | chicken DT40 Tdp1-/-;hTDP1 cells + 20 nM CPT, ATP luminescence, 48 h | AID 686979 | actives 12% (n = 420,000); also: nearly all actives have a fitted effect of over 55% in size
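Chicken DT40 Tdp1-/- cells complemented with human TDP1, 400 cells/well, exposed to compounds plus 20 nM camptothecin for at least 48 h at 37 C; viability read as ATP content by CellTiter-Glo luminescence.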
KAT2A inh – blocks human GCN5L2 histone acetyltransferase | Q92830 | GCN5L2 HAT assay, ThioGlo1 CoA-SH fluorescence | Potency, µM (top dose mostly 58.9 µM), for the others: top-dose activity change, negative = inhibition, most hits filed as inhibitors | actives 0.21% (n = 390,000) | AID 504327
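GCN5L2 (20 nM) in 50mM HEPES pH 7.5, 0.1mM EDTA, 0.01% Tween-20 preincubated 15 min with compounds at room temperature. Reaction started with H3(1-25) 75uM, acetyl-CoA 70uM, ThioGlo1 50uM; CoA-thiol fluorescence (Ex340/Em540) read at 0 and 20 min.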
TDP1 block – TDP1 (human) enzyme inhibition; Q9NUW8; recombinant TDP1, AlphaScreen DNA substrate cleavage; Potency, µM (doses to about 130 µM), inactives show at the top dose activity change, negative = inhibition, hits mostly inhibitors; actives 0.28% (n = 350,000); also: nearly all actives have a fitted effect of over 40% in size
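Recombinant human Tdp1 (E. coli-expressed, 1 nM final) preincubated with compounds 15 min at room temperature, then 5'-biotin/3'-phosphotyrosine-FITC DNA substrate (15 nM final) added for 5 min. AlphaScreen beads (10 ug/ml final) added 10 min; cleavage lowers signal.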
DT40 TDP1 no CPT – qHTS for Inhibitors of human tyrosyl-DNA phosphodiesterase 1 (TDP1): qHTS in cells in absence of CPT. Potency, µM (top dose mostly 46.2 µM), without a hit: at the top dose activity change, negative = growth inhibition, most hits filed as inhibitors. AID 686978, 2013. DT40 Tdp1-/- hTDP1 cells, no CPT, ATP luminescence, 48 h. actives 15% (n = 420,000); also: nearly all actives have a fitted effect of over 55% in size
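Compound effects on proliferation are scored in DT40 Tdp1-/-;hTDP1 cells in the absence of CPT. ATP levels (CellTiter-Glo luminescence) are recorded after a ≥48 hr, 37 °C incubation.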
PLK1 PBD inh – inhibitors of human PLK1 polo-box domain binding; AID 720504; P53350; actives 2.8% (n = 360,000); Plk1 PBD binding of FITC phosphopeptide, fluorescence polarization; Potency, µM, for inactives: max response, negative = inhibition, hits mostly inhibitors; also: series mostly up to about 57 µM; nearly all actives have a fitted effect of over 65% in size
* hit, by the source's call; ? = inconclusive; nt = not tested or not shown; [ ] = dose if it differs, or a comment. Hits are enriched below; roughly 18% of the tested compounds scored in any of these assays. Calls follow the shape of the dose curve; as a rule, active = well fitted curve in the direction sought with a large enough effect; inconclusive = small, poorly fitted or top-dose-only effect, or another doubt; inactive = no such curve, though single readings can be large; an effect the other way counts as inactive or inconclusive. % is scaled to controls: 0 for no effect and ±100 for the full control effect; potency is read from the fitted curve at half-maximal effect.

SMILES	VDR inh	TDP1 cell CPT	KAT2A inh	TDP1 block	DT40 TDP1 no CPT	PLK1 PBD inh
Cc1cccc2cc(CN(Cc3ccc(F)cc3)C(=O)N3CCOCC3)c3nnnn3c12	-13%	?	-5%	-3%	?	24µM*
CC1CCN(CC(O)COC2CC(C)CCC2C(C)C)CC1 (stereo unspecified)	-11%	?	-13%	5%	16µM*	1%
CCc1nc2c(OCc3ccc(C(=O)OC)cc3)cccn2c1N(C)C(=O)c1ccc(C)cc1	nt	23µM*	nt	nt	18µM*	-7%
O=C(Cn1cncn1)NCC1Cc2cc(-c3ccsc3)cc(Cl)c2O1 (stereo unspecified)	nt	5%[9.04 µM]	nt	nt	-15%	nt
O=C(NCc1ccco1)c1ccc2sc([C@H]3C[C@H](O)[C@@H](CO)O3)nc2c1	nt	?	nt	nt	-7%	-11%
CN(C)CCCNc1cc(C(C)(C)C)nc2c(-c3ccc(Cl)cc3)cnn12	3%	13µM*	-4%	4%	?	3%
CS(=O)(=O)N(CC(=O)Nc1ccccc1Br)Cc1ccccc1	-21%	6%	-8%	-12%	0%	-2%
O=C(Nc1ccccc1)c1cccc(N2CCCC2=O)c1	23%	-19%	1%	1%	-15%	-22%
CCNc1nc(C)c(CN(C(C)=O)c2ccccc2)nc1C#N	-6%	3%	-10%	-3%	-6%	-8%
Cc1ccc2c(n1)CC(C)(C)C/C2=N\O	-4%	?	-6%	4%	-18%	-6%
CCCN(C(=O)Cn1ncc2c([nH]c3ccccc32)c1=O)c1ccc(F)cc1	-1%	?	-5%	7%	?	nt
Cc1ccc(C23CC4CC(CC(C(=O)NC(C)C(N)=O)(C4)C2)C3)cc1 (stereo unspecified)	-9%	-19%	-8%	1%	-30%	7%
CCOC(=O)c1cc(-c2ccc(C)cc2)n(CC(=O)Nc2cc(C)ccc2C)c1C	-7%	21µM*	0%	3%	15µM*	nt
CCCNC(=O)N[C@H]1C=C[C@H](CC(=O)OC)O[C@@H]1CO	nt	0%	nt	nt	6%	-5%
C[n+]1ccc(/C=C/c2c[nH]c3ccc(F)cc23)cc1	10%	1.6µM*	-22%	nt	0.82µM*	54%
Cc1sc2ncn(CC(=O)N3CCN(c4ccccc4)CC3)c(=O)c2c1S(=O)(=O)N1CCC(C)CC1	-11%	?	-2%	12%	23µM*	nt
CCC(=O)Nc1ccc(-c2csc(NNC(C)=O)n2)cc1	2%	0%	-8%	3%	1%	-24%
O=c1[nH]c2cc3ccccc3cc2nc1-c1nnnn1C1CCCC1	nt	5.2µM*	nt	nt	3.7µM*	-14%
CC(C)(C)c1nnc(N/N=C/c2ccccc2O)n(N)c1=O	2%	0.65µM*	1%	8%	1µM*	0%
Cc1ccccc1NC(=O)C1CCN(S(=O)(=O)c2cccc3nonc23)CC1	9%	2%	-4%	9%	1%	-3%
O=C1c2ccccc2C(=O)c2c(Nc3ccc(CCO)cc3)ccc(O)c21	?	?	-3%	14%	16µM*	-10%
CC(C)CC(NS(=O)(=O)OCC(Cl)(Cl)Cl)c1ccccc1 (stereo unspecified)	-18%	?	-9%	nt	16µM*	-13%
CC(=O)Oc1ccc2ccc3ccc(C(C)=O)cc3c2c1	3%	?	nt	nt	18µM*	-15%
CC(=O)c1ccc(NC(=O)c2cnsn2)cc1	0%	-2%	11%	4%	-6%	0%
CN(Cc1ccco1)C(=O)[C@H](Cc1ccccc1)NC(=O)CC[C@H]1O[C@@H](n2ccc(=O)[nH]c2=O)[C@H](O)[C@@H]1O	nt	-2%	nt	nt	11%	2%
SMILES	VDR inh	TDP1 cell CPT	KAT2A inh	TDP1 block	DT40 TDP1 no CPT	PLK1 PBD inh
Cc1cc(/C=N/NC(=O)c2cccs2)c(C)n1-c1ccccc1	14%	16µM*	?	8%	13µM*	-2%
Cc1ccc(NC(=O)C2CCCN(S(=O)(=O)c3cccc4cccnc34)C2)cc1Cl (stereo unspecified)	-4%	?	-5%	1%	?	nt
Cc1cc(OC(C)C(=O)N2C[C@H]3C[C@@H](C2)c2cccc(=O)n2C3)c2c(C)c(C)c(=O)oc2c1 (stereo partly specified)	3%	18%	-29%	nt	11%	9%
CCCCC[C@@H](C)N1C[C@H](COCc2ccccc2)Oc2cc(N3CC[C@@H](N(C)C)C3)ccc2S1(=O)=O	nt	23µM*	nt	nt	21µM*	7%
O=C(NCc1cccnc1)c1c[nH]c2cc3c(cc2c1=O)OCCO3	15%	10µM*	-16%	0%	5.8µM*	-3%
Cc1cccc(C)c1NC(=O)C(=O)NCC(c1ccc2c(c1)OCO2)N1CCN(C)CC1 (stereo unspecified)	7%	-8%	-4%	-3%	-4%	nt
N#Cc1cccc(-c2nc(Nc3ccncc3)c3ccccc3n2)c1	120%	2.6µM*	-11%	7%[56.1 µM]	2.9µM*	nt
COc1ccc(NC(=O)C2CCN(c3nc(-c4ccc(OC)c(OC)c4)no3)CC2)cc1Cl	-2%	4.1µM*	0%	12%	?	nt
OC(CN1CCN(c2cccc(C(F)(F)F)c2)CC1)c1c[nH]c2ccccc12 (stereo unspecified)	1%	?	-8%	8%	23µM*	-5%
COC(=O)c1cccc(Cn2nc(C)c([N+](=O)[O-])c2C)c1	-29%	-24%	-9%	11%	?	21µM*
S=C(c1ccc2c(c1)OCO2)N1CCN(c2cccc(Cl)c2)CC1	?	3.7µM*	nt	nt	4.1µM*	9.5µM*
O=C(Cn1cnc2c(cnn2-c2ccccc2)c1=O)Nc1cc(S(=O)(=O)N2CCOCC2)ccc1Cl	-16%	?	-7%	3%	23µM*	5%
CCc1ccc(C(=O)N2CCC(c3nc(-c4ccc(S(=O)(=O)N5CCCC5)cc4)no3)CC2)cc1	13%	?	0%	0%	21µM*	nt
CNC(=O)[C@H](Cc1c[nH]c2ccccc12)NC(=O)[C@@H](CC(=O)NO)CC(C)C	?	22µM*	-4%	10%	31µM*	nt
CC(C)(C)C(=O)COc1ccccc1[N+](=O)[O-]	2%	15µM*	-10%	2%	?	-2%
c1ccc(-c2nc3c(ccc4ccccc43)[nH]2)nc1	-10%	?	1%	8%	23µM*	-6%
